MMP-13 inhibitor = blocks human MMP13 activity; inhibition, % at 4 µM; hit rate 0.07% among 65,000; P45452; MMP-13 fTHP FRET cleavage, Mca fluorescence;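 active = inhibition above the mean of compound-free control plate wells plus 3 SD, cut at about 14% in these data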;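 note: 0% = DMSO wells and 100% = wells with reference MMP-13 inhibitor after basal subtraction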
Cathepsin G inh = inhibitors of human cathepsin G; AID 581; P08311; hit rate 0.2% among 62,000; inhibition, % at 5 µM (by protocol); purified enzyme, AMC-tetrapeptide fluorescence, pooled mixtures;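 active = inhibition above 20% in each of the two mixture wells holding the compound; inactive = inhibition of 20% or less in either well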;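 note: 0% = enzyme control without mixture and 100% = blank lacking enzyme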
C1s inh = blocks human complement C1s protease activity; P09871; purified C1s, fluorogenic AMC substrate, pooled mixtures; mean inhibition % of two 10-compound mixtures (active compounds read high), % at 5 µM (by protocol); hit rate 0.16% among 62,000;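 active = inhibition above 20% in each of the two 10-compound mixture wells holding the compound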;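 note: 0% = enzyme wells lacking compound mixture and 100% = no-enzyme blank wells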
FXIIa mix inh = factor XIIa (human) inhibition, mixture screen; purified FXIIa, fluorogenic substrate, pooled mixtures; inhibition, % at 5 µM; P00748; AID 684; hit rate 0.2% among 62,000;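 note: 0% = enzyme without compound and 100% = no enzyme blank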
WNV NS2B-NS3 inh = inhibitors of West Nile virus NS2B-NS3 protease; hit rate 0.18% among 65,000; P06935; WNV NS2B-NS3 protease, fluorogenic substrate Ex360/Em465; active compounds read low; z-score (test concentration not listed); in the data active = z-score below about -3
FXIa inh mix = inhibitors of human coagulation factor XIa, pooled mixtures; P03951; purified FXIa, fluorogenic substrate; inhibition, % at 5 µM; hit rate 0.19% among 62,000; AID 680;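 note: each value is inhibition by a whole ten-compound pool holding the compound; 0% = enzyme with no mixture and 100% = wells lacking enzyme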
Target sequence (P03951 19-387 limits assumed): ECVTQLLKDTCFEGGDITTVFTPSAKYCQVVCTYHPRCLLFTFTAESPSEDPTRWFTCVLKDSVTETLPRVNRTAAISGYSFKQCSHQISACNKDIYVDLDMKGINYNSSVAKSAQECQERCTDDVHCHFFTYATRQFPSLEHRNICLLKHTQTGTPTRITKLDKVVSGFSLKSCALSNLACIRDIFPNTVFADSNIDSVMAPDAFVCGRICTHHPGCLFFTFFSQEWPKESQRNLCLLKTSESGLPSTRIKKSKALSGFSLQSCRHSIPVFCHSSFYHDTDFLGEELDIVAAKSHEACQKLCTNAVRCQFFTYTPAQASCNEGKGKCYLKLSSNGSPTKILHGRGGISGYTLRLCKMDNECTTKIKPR
Target sequence (P03951 388-625 limits assumed): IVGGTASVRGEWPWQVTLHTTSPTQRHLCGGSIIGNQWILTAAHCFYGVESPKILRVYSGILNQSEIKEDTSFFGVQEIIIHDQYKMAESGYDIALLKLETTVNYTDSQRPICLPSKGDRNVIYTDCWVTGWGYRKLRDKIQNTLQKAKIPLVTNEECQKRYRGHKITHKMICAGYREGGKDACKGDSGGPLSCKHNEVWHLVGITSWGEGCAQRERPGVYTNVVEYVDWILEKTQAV
* marks the source's active call; other numbers are inactive results; nt = no result given; ! = repeats disagree. Hits are enriched below; roughly 0.82% of the tested compounds scored in any of these assays. Cut-off read from the data, not from the text of the source, unless noted: active = inhibition above about 20% (passing the limit was not always enough); inactive = the rest.

SMILES | MMP-13 inhibitor | Cathepsin G inh | C1s inh | FXIIa mix inh | WNV NS2B-NS3 inh | FXIa inh mix
CCOc1ccc(-n2nc(C(=O)N3CCOCC3)c3ccccc3c2=O)cc1 | 3.5 | 9.1 | 15.8 | -13.6 | 1.14 | 10.8
N=c1oc2ccccc2cc1-c1nc2ccccc2c(=O)[nH]1 | 3.4 | -3.6 | -12.1 | 35.5* | -0.75 | 4.1
CC(C)NC(=O)c1cccc(Cn2cc(Cl)cn2)c1 | -2.5 | 8.3 | -0.1 | 1.7 | -3.59* | 6.8
CC(C)(C)c1cc(C(=O)NCc2ccccc2)ccn1 | 2.6 | 14.7 | 21.8* | -3.1 | -0.27 | 10.5
COC(=O)c1ccc(OC(=O)C2CC(=O)N(c3ccc(C)cc3C)C2)cc1 (configuration not stated) | -0.9 | 40.1 | -1.9 | -4.0 | -0.42 | 31.2*
O=C(c1ccc(N2CCCCS2(=O)=O)cc1)N1CCN(c2ccc(N3CCOCC3)nn2)CC1 | -17.9 | -3.6 | -6.4 | 7.2 | 2.39 | 4.2
COc1ccc(-c2cc(C(=O)NCc3ccccc3)no2)cc1OC | -1.7 | 11.0 | -10.7 | 0.5 | 0.95 | 8.4
CCOC(=O)N1CCN(C(=O)CC(=O)Nc2ccc3nc4n(c(=O)c3c2)CCCCC4)CC1 | 1.1 | 0.6 | -10.5 | 47.1* | 0.83 | 8.3
Cc1nc(N)sc1-c1csc(Nc2ccc(Cl)cn2)n1 | 15.5* | -2.7 | -6.7 | 14.2 | 0.58 | 7.4
Cc1cccc(-n2nnc(C(=O)Nc3ccc(F)cc3)c2N)c1 | 1.1 | 50.8* | 25.1 | 5.2 | -0.85 | 9.6
CC(=O)c1ccc(Cc2cnc(N)s2)cc1 | 2.2 | 11.1 | 17.6 | 21.2* | -0.18 | 2.1
O=C(COc1ccc(Cl)cc1Cl)Nc1ccc2nc3n(c(=O)c2c1)CCCC3 | 0.3 | -16.4 | -156.5 | 2.5 | 0.51 | -28.7
COc1ccc(NC(=O)C2CC(=O)N(c3cc(C)ccc3C)C2)cc1 (configuration not stated) | -3.5 | 47.9 | -5.8 | 1.9 | 1.06 | 66.9*
COc1ccc(Cl)cc1N(CC(=O)Nc1ccc2c(c1)OCCO2)S(C)(=O)=O | 0.7 | 1.7 | 4.7 | 3.5 | -0.67 | 11.2
O=C(c1cn(-c2ccccc2)nc1-c1ccncc1)n1nnc2ccccc21 | -6.3 | 22.8 | -5.2 | 57.6* | -0.82 | 86.7*
CC(C)n1nnnc1SCC(=O)NCc1ccco1 | 1.0 | 8.3 | -0.7 | -5.0 | 0.22 | 22.3*
COc1ccc(C(=O)SC2=NCCS2)cc1OC | 3.4 | 12.7 | 24.3* | 4.1 | -1.03 | 15.7
CCCCn1c(=O)n(C)c(=O)c2c(C(F)(F)F)cc(-c3ccncc3)nc21 | -69.3 | 7.9 | 38.3 | 44.1* | 0.23 | 5.6
C=CCn1c(SCc2nc3ccccc3c(=O)[nH]2)nnc1-c1cc2cc(Cl)ccc2o1 | 2.4 | -1.8 | -9.4 | 7.8 | 0.98 | -2.0
Cc1ccccc1NS(=O)(=O)c1ccc(F)cc1 | 1.6 | 10.0 | 3.6 | -11.7 | 0.84 | 1.1
COc1ccc(CNC(=O)c2cc(-c3ccc(OC)c(OC)c3)on2)cc1 | -2.9 | 31.7* | 22.4* | 0.1 | -0.2 | 10.1
Cc1ccc(N2CC(C(=O)Oc3cccc(N4C(=O)CCC4=O)c3)CC2=O)cc1 (configuration not stated) | 5.3 | 1.6 | 2.4 | 4.2 | -1.52 | 9.3

Screening results deposited in PubChem BioAssay by several laboratories.
